The list is not random: actives were taken first. Their share in the collection is about 2.2%.
Mm-Cpn inhibitor – blocks the Methanococcus maripaludis chaperonin Mm-Cpn; Potency, µM (series often up to 76.9 µM), inactives show at the highest dose activity, negative = inhibition, actives largely listed as inhibitors; purified Mm-Cpn ATPase, ADP Transcreener TR-FRET; hit rate 0.031% among 330,000; AID 504842; further: potency means the concentration at half of the fitted maximal effect; on the % scale 0 is the no-effect control and ±100 the full control effect; nearly all actives have a fitted effect of over 80% in size
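Compound-treated chaperonin, 25 nM final, turns over 10 uM ATP at 37°C for 30 min following a 10 min preincubation; ADP generated competes with ADP-d2 for Eu-cryptate antibody, lowering FRET.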
HEK293 tox – cytotoxicity in counter-screen for GLP-1R inverse agonists; HEK293 cAMP-luciferase reporter cells, luminescence, 24 h; Potency, µM (highest dose often 38.3 µM), for inactives: at the highest dose activity change, negative = inhibition, usual class: inhibitors; hit rate 0.13% among 410,000;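 further: loss of luciferase light is scored as toxicity; potency means the concentration at half of the fitted maximal effect; on the % scale 0 is the no-effect control and ±100 the full control effect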
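Compound-treated cells are incubated 24 hr at 37 deg C under 5% CO2 after a 12 hour attachment period, then luciferase detection reagent is added and luminescence is measured following 12 min at room temperature; lowered signal indicates toxicity.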
GLP-1R agonist – activates the human GLP-1 receptor | HEK293 GLP-1R CRE-luciferase, luminescence, 4-6 h; cells express a hypersensitive GLP-1R form | Potency, µM (series often up to 45.6 µM), for inactives: at the top dose activation, most hits filed as activators | hit rate 0.007% among 380,000 | AID 624172; further: potency means the concentration at half of the fitted maximal effect; % of control where 0% means no effect
Target sequence (P43220 whole entry, looked up): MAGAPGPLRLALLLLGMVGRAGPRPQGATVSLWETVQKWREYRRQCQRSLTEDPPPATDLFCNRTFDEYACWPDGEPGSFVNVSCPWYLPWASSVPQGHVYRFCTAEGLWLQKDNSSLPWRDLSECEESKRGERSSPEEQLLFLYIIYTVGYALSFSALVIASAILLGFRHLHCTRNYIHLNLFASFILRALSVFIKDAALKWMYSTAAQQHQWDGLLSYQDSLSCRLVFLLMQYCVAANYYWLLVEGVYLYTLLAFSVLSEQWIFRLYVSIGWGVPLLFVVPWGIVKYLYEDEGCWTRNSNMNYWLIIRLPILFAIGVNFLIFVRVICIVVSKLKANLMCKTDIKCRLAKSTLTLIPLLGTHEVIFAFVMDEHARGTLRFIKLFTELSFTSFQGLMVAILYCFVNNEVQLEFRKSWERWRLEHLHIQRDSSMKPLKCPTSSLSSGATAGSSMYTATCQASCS
CCT chaperon mod – changes cytosolic chaperonin activity; purified chaperonin ATPase assay, HTRF ADP detection, 30 min; activity change, % (test concentration not listed), hits read low; hit rate 0.3% among 360,000; in the data active means activity change below about -30%; further: on the % scale 0 is the no-effect control and ±100 the full control effect
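TRiC (40 or 20 nM final, by batch activity) in 30 mM Tris pH 7.4, 100 mM KCl, 5 mM MgCl2, 1 mM DTT was treated with compound at 76 uM single dose, then 10 uM ATP, 30 min at 37 °C. ADP was read by HTRF Transcreener.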
uPA surface inh – inhibitors of cell surface uPA generation | cell surface uPA generation assay, qHTS | Potency, µM (doses to about 38.3 µM), for the others: at the highest dose activity change, negative = inhibition, usual class: inhibitors | hit rate 0.31% among 330,000; active means well fitted inhibition curve with a large enough effect; inconclusive means small, poorly fitted or top-dose-only effect; inactive means no such curve, though single readings can be large or run the other way; tested in mouse RAW 264.7 cells; further: potency means the concentration at half of the fitted maximal effect; on the % scale 0 is the no-effect control and ±100 the full control effect; nearly all actives have a fitted effect of over 55% in size
GLP1R inv ag – acts as inverse agonist at human GLP-1 receptor | HEK293 GLP-1R CRE-luciferase, luminescence, 24 h; GLP-1R form is constitutively active | Potency, µM (top dose mostly 38.3 µM), for inactives: at the highest dose activity change, negative = inhibition, actives largely listed as inhibitors | hit rate 1.6% among 410,000 | AID 624417; further: potency means the concentration at half of the fitted maximal effect; on the % scale 0 is the no-effect control and ±100 the full control effect; nearly all actives have a fitted effect of over 55% in size
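Inverse agonists were sought by their lowering of basal cAMP reporter luciferase output in HEK293 cells stably carrying constitutively active human GLP-1R, after 24 h compound treatment.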
The depositor's hits bear a star; u = inconclusive; x = no result shown. Unless noted, the call rests on the fitted dose curve; in most records, active means well fitted curve in the direction sought with a large enough effect; inconclusive means small, poorly fitted or top-dose-only effect, or another doubt; inactive means no such curve, though single readings can be large; an effect the other way counts as inactive or inconclusive.

SMILES	Mm-Cpn inhibitor	HEK293 tox	GLP-1R agonist	CCT chaperon mod	uPA surface inh	GLP1R inv ag
COc1ccc(CCN(C(=O)C(F)(F)F)C(C(=O)NC2CCCCC2)c2cccs2)cc1 (stereo not drawn)	-1%	-4%	5%	-3	-2%	6.3µM*
O=C(c1cc2sccc2n1Cc1ccccc1)N1CCCc2ccccc21	-14%	-3%	0%	-1	5%	10µM*
O=C(NCC(c1ccco1)N1CCc2ccccc21)c1cccc([N+](=O)[O-])c1 (stereo not drawn)	0%	-5%	23%	-2	-6%	10µM*
CCCCN=C(NNc1ccc(Br)cc1)C(=O)OCC	0%	-20%	2%	0	7%	u
O=[N+]([O-])c1cccnc1N1CCC(c2cc(-c3ccc(Cl)cc3Cl)n[nH]2)CC1	0%	-22%	-1%	-1	-7%	5µM*
O=C(NC(=S)NC1CCCCC1)c1ccccc1	2%	u	1%	-3	-2%	u
CCOc1ccc(NC(=O)/C=C\C(=O)N(c2ccc(C(C)C)cc2)C(C(=O)NCc2ccco2)c2ccc(F)cc2)cc1 (stereo not drawn)	x	-8%	x	x	x	u
Cc1ccc(NC(=S)N=Nc2c(O)[nH]c3ccccc23)cc1	1%	4µM*	11%	0	-6%	u
CCn1c(SCC(=O)N2CCCc3ccccc32)nnc1-c1c[nH]c2ccccc12	2%	-21%	-4%	-7	6%	2.5µM*
O=C1/C(=C\c2ccc(O)cc2)SC(=S)N1Cc1ccccc1	-1%	7%	-2%	2	-1%	11µM*
CCN1CCN(C(c2ccc(SC)cc2)c2c(O)cc(C)n(Cc3ccco3)c2=O)CC1 (stereo not drawn)	x	3%	x	x	x	u
Cc1ccc(-c2noc(-c3cccnc3N(C)Cc3ccc(Cl)cc3)n2)cc1	x	1%	x	x	x	12%
Clc1ccc(CSc2nnc(-c3ccc4c(c3)OCO4)o2)cc1	-4%	-8%	-17%	1	1%	-23%
CC(NC(=S)Nc1ccccc1Cl)C(c1ccccc1)N1CCOCC1 (stereo not drawn)	1%	10µM*	2%	0	-15%	u
CC(C)(C)c1ccc(C(=O)NNc2cc(Cl)cc(Cl)c2)cc1	0%	-3%	-2%	-10	1%	u
COc1ccc(-c2cc(C3CCN(Cc4cccc(C(F)(F)F)c4)CC3)[nH]n2)cc1	0%	u	5%	-8	-7%	5µM*
Cc1ccc(C2c3[nH]c4ccccc4c3CCN2C(=O)c2ccc(N(C)C)cc2)cc1 (stereo not drawn)	x	-6%	x	x	x	u
CCOc1cccc(CN2CCCC(N3CCN(c4cccc(Cl)c4)CC3)C2)c1O (stereo not drawn)	-1%	-21%	-3%	-2	-8%	10µM*
O=C(Cn1nc2c(cc1=O)CCCC2)NCc1ccccc1	x	-7%	x	x	x	u
COc1ccc(NC(=O)c2cc3c(=O)n(Cc4ccco4)ccc3nc2C)c(OC)c1	x	7%	x	x	x	3%
Cc1c(C(=O)N2CCC(C)CC2)c(S(=O)(=O)N2CCN(c3ccc(Cl)cc3)CC2)c(C)n1C	x	-1%	x	x	x	-20%
COc1ccc(N(C(=O)COc2c(C)cccc2C)S(=O)(=O)c2ccc(Cl)cc2)cc1	x	0%	x	x	x	10µM*
COc1ccc(Cc2nnc(NC(=O)CSc3ccc(C)cc3)s2)cc1	0%	-6%	0%	-41*	-2%	-13%
CCOc1ccc(CNC(=O)Cn2ccc3cc(S(=O)(=O)N4CCCC4)ccc32)cc1	0%	-11%	12%	-1	-2%	-21%
COc1cc(-c2nc3c4ccccc4nc(=S)n3[nH]2)cc(OC)c1OC	1%	-25%	1%	-37*	-5%	5%
SMILES	Mm-Cpn inhibitor	HEK293 tox	GLP-1R agonist	CCT chaperon mod	uPA surface inh	GLP1R inv ag
CNC(=O)c1ccc(Nc2nnc(-c3ccc(C)c(S(=O)(=O)NC(C)(C)C)c3)c3ccccc23)cc1	x	-10%	x	x	x	-2%
COc1ccc(NC(=O)c2cccc(N3C(=O)NC4CC3(C)Oc3ccccc34)c2)cc1 (stereo not drawn)	3%	-29%	-4%	-1	0%	4µM*
Cc1cccc(CNC(=O)C2CCN(S(=O)(=O)c3ccc4c(c3)CCCN4C(=O)C3CCC3)CC2)c1	x	-13%	x	x	x	u
CC1(C)CC(=O)c2cc(C(=O)NCc3ccco3)c(=O)n(-c3ccccc3)c2C1	1%	1%	15%	-2	-6%	-29%
CCN(CC#CCC(O)(c1ccccc1)c1ccccc1)C(C)C	1%	3%	2%	-1	6%	u
O=C(CCCn1c(=O)c2cccn2c2ccccc21)NCCc1ccc(Cl)cc1	x	-6%	x	x	x	-8%
CC(C)(C)c1ccc(OCCn2cc(C(=O)c3ccco3)c3ccccc32)cc1	x	-21%	x	x	x	7.9µM*
Cc1cc(NC(=O)CCCSc2nc(-c3ccco3)cc(C(F)(F)F)n2)n(-c2ccccc2)n1	-15%	-18%	2%	-4	1%	8.9µM*
COc1ccccc1N1CCN(S(=O)(=O)c2c(C)sc3ncn(CC(=O)Nc4ccc(C(C)C)cc4)c(=O)c23)CC1	x	13%	x	x	x	7%
O=c1c2ccccc2oc2ccc(C#CC3(O)CCCCC3)cc12	x	-27%	-1%	-3	2.8µM*	7.1µM*
COc1ccc(NC(=O)C(NC(C)=O)C(=O)NCc2ccccc2OC)cc1 (stereo not drawn)	5%	0%	-3%	-2	5%	0%
CN(C)c1ccc(C(CNC(=O)COc2ccc(Cl)cc2)N2CCCC2)cc1 (stereo not drawn)	1%	-22%	13%	1	-2%	11µM*
CCCCn1cnc2cc(NCc3ccccc3Cl)ccc21	x	-9%	0%	x	x	-21%
COC(=O)C(Nc1ccccc1Cl)(c1cc(C)c(O)c(C)c1)C(F)(F)F (stereo not drawn)	-1%	u	-24%	0	-6%	4.5µM*
CCC(=O)c1ccc(OCC(=O)Nc2cc(S(=O)(=O)N3CCCCC3)ccc2N2CCN(CC)CC2)cc1	1%	u	1%	-121*	-7%	u
CCN(c1ccc(OC)cc1)S(=O)(=O)c1ccc2[nH]c3c(c2c1)CCCCC3	x	-17%	-3%	x	x	u
Cc1ccc(C2c3[nH]c4ccccc4c3CCN2C(=O)CCC2CCCC2)cc1 (stereo not drawn)	x	3%	x	x	x	10µM*
O=C(O)c1ccccc1NS(=O)(=O)c1cccc(C(F)(F)F)c1	1%	4%	u	-1	x	0%
Cc1ccc(-c2nc3ccc(Cl)cn3c2CC(C)(C)C)cc1	x	10%	-3%	3	x	17%

Bioassay records: PubChem BioAssay, National Center for Advancing Translational Sciences (NCATS)
